The campaign covered roughly 5,500 compounds. About 2,000 (36%) were called active. Roughly 18% stayed inconclusive and do not appear here. Rule as the data show it: active = normalized growth mostly below about 0.91 (no sharp cut-off); inconclusive = no clear call, values can overlap the other calls; inactive = mostly above about 0.92. The list shows a part of the results.
Assay: chemical genetic growth profiling, strain panel (AID 1159580);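 also: tested at 20 µM; growth read once vehicle control cultures reached saturation at 30 °C; 1 = growth at the plate median or of vehicle wells; lower values mean less growth of the strain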
Settings: growth OD
[1] = S. cerevisiae deletion strains, locus YAL013W, strain DEP1, stronger effect = lower value
[2] = S. cerevisiae deletion strains, locus YDR150W, strain NUM1, stronger effect = lower value
[3] = S. cerevisiae deletion strains, locus YGR078C, strain PAC10, stronger effect = lower value
[4] = S. cerevisiae deletion strains, locus YJR075W, strain HOC1, stronger effect = lower value
[5] = S. cerevisiae deletion strains, locus YMR307W, strain GAS1, stronger effect = lower value
[6] = S. cerevisiae deletion strains, locus YNL322C, strain KRE1, stronger effect = lower value
[7] = S. cerevisiae deletion strains, locus YBR229C, strain ROT2, stronger effect = lower value
[8] = S. cerevisiae deletion strains, locus YDL101C, strain DUN1, stronger effect = lower value
[9] = S. cerevisiae deletion strains, locus YEL061C, strain CIN8, stronger effect = lower value
[10] = S. cerevisiae deletion strains, locus YHR030C, strain SLT2, stronger effect = lower value
[11] = S. cerevisiae deletion strains, locus YJR043C, strain POL32, stronger effect = lower value
[12] = S. cerevisiae deletion strains, locus YLR039C, strain RIC1, stronger effect = lower value
[13] = S. cerevisiae deletion strains, locus YLR262C, strain YPT6, stronger effect = lower value
[14] = S. cerevisiae deletion strains, locus YNL153C, strain GIM3, stronger effect = lower value
[15] = S. cerevisiae deletion strains, locus YPL241C, strain CIN2, stronger effect = lower value

Measured: normalized growth

COc1cc(CNC(=O)CCCCCCC(C)C)ccc1O
inactive: [1] 0.944 | S. cerevisiae deletion strains, locus YAL040C, strain CLN3, stronger effect = lower value 0.986 | S. cerevisiae deletion strains, locus YCL061C, strain MRC1 (second series), stronger effect = lower value 0.993 | [2] 1 | S. cerevisiae deletion strains, locus YDR363W, strain ESC2, stronger effect = lower value 0.974 | S. cerevisiae deletion strains, locus YER002W, strain NOP16, stronger effect = lower value 1 | [3] 0.999 | [4] 0.988 | [5] 0.973 | S. cerevisiae deletion strains, locus YNL175C, strain NOP13, stronger effect = lower value 1.01 | S. cerevisiae deletion strains, locus YNL197C, strain WHI3, stronger effect = lower value 0.981 | S. cerevisiae deletion strains, locus YNL224C, strain SQS1, stronger effect = lower value 0.981 | [6] 0.983 | S. cerevisiae deletion strains, locus YOR083W, strain WHI5 (second series), stronger effect = lower value 0.981

CCC[C@H]1CC2=C(C[C@@H](CC)CC3=C1C(=O)OC3=O)C(=O)OC2=O
active: S. cerevisiae deletion strains, locus YGL078C, strain dbp3, stronger effect = lower value 0.65 | S. cerevisiae deletion strains, locus YIL125W, strain kgd1, stronger effect = lower value 0.875 | S. cerevisiae deletion strains, locus YKL009W, strain mrt4, stronger effect = lower value 0.663 | S. cerevisiae deletion strains, locus YNL250W, strain rad50, stronger effect = lower value 0.814 | S. cerevisiae deletion strains, locus YNL271C, strain bni1, stronger effect = lower value 0.845 | S. cerevisiae deletion strains, locus YNL298W, strain CLA4, stronger effect = lower value 0.818 | S. cerevisiae deletion strains, locus YPR141C, strain kar3, stronger effect = lower value 0.896
inactive: S. cerevisiae deletion strains, locus YBR021W, strain FUR4, stronger effect = lower value 1 | [7] 1.01 | S. cerevisiae deletion strains, locus YCL029C, strain bik1, stronger effect = lower value 1.02 | S. cerevisiae deletion strains, locus YDL035C, strain GPR1, stronger effect = lower value 1.03 | S. cerevisiae deletion strains, locus YDL074C, strain BRE1, stronger effect = lower value 1.02 | [8] 1.02 | S. cerevisiae deletion strains, locus YDL134C, strain PPH21, stronger effect = lower value 1.01 | S. cerevisiae deletion strains, locus YDL185W, strain tfp1, stronger effect = lower value 1.01 | S. cerevisiae deletion strains, locus YDL192W, strain arf1, stronger effect = lower value 1.02 | S. cerevisiae deletion strains, locus YDR101C, strain arx1, stronger effect = lower value 1.03 | [2] 1.01 | S. cerevisiae deletion strains, locus YDR162C, strain NBP2, stronger effect = lower value 1.01 | S. cerevisiae deletion strains, locus YDR318W, strain mcm21, stronger effect = lower value 0.998 | S. cerevisiae deletion strains, locus YDR388W, stronger effect = lower value 1.02 | S. cerevisiae deletion strains, locus YDR502C, strain sam2, stronger effect = lower value 1.01 | [9] 1.01 | S. cerevisiae deletion strains, locus YER110C, stronger effect = lower value 1.02 | S. cerevisiae deletion strains, locus YER155C, strain BEM2, stronger effect = lower value 1.01 | S. cerevisiae deletion strains, locus YER167W, strain BCK2, stronger effect = lower value 1.01 | S. cerevisiae deletion strains, locus YGL086W, strain mad1, stronger effect = lower value 1.05 | S. cerevisiae deletion strains, locus YGL248W, strain PDE1, stronger effect = lower value 1 | [3] 1.01 | S. cerevisiae deletion strains, locus YGR135W, strain pre9, stronger effect = lower value 1 | S. cerevisiae deletion strains, locus YGR252W, strain gcn5, stronger effect = lower value 0.969 | [10] 1.01 | S. cerevisiae deletion strains, locus YHR079C, strain IRE1 (second series), stronger effect = lower value 1.02 | S. cerevisiae deletion strains, locus YHR094C, strain hxt1, stronger effect = lower value 1.01 | S. cerevisiae deletion strains, locus YHR129C, strain ARP1, stronger effect = lower value 1.02 | S. cerevisiae deletion strains, locus YHR200W, strain rpn10, stronger effect = lower value 1 | S. cerevisiae deletion strains, locus YIL066C, strain RNR3, stronger effect = lower value 1.02 | S. cerevisiae deletion strains, locus YIL073C, strain SPO22, stronger effect = lower value 1.07 | S. cerevisiae deletion strains, locus YIR030C, strain dcg1, stronger effect = lower value 1.01 | S. cerevisiae deletion strains, locus YJL095W, strain BCK1, stronger effect = lower value 1.01 | S. cerevisiae deletion strains, locus YJL134W, strain LCB3, stronger effect = lower value 1.01 | S. cerevisiae deletion strains, locus YJL168C, strain set2, stronger effect = lower value 1.01 | S. cerevisiae deletion strains, locus YJL187C, strain SWE1 (second series), stronger effect = lower value 1.02 | [11] 1.01 | [4] 1.01 | S. cerevisiae deletion strains, locus YKL068W, stronger effect = lower value 0.979 | S. cerevisiae deletion strains, locus YKL085W, strain MDH1 (second series), stronger effect = lower value 0.932 | S. cerevisiae deletion strains, locus YKL085W, strain MDH1, stronger effect = lower value 0.932 | S. cerevisiae deletion strains, locus YKL190W, strain CNB1, stronger effect = lower value 1.01 | S. cerevisiae deletion strains, locus YKR001C, strain vps1, stronger effect = lower value 1.02 | [12] 1.04 | S. cerevisiae deletion strains, locus YLR058C, strain SHM2, stronger effect = lower value 1.01 | S. cerevisiae deletion strains, locus YLR102C, strain apc9, stronger effect = lower value 1.02 | [13] 1.02 | S. cerevisiae deletion strains, locus YLR268W, strain sec22, stronger effect = lower value 1.04 | S. cerevisiae deletion strains, locus YLR330W, strain CHS5, stronger effect = lower value 1.01 | S. cerevisiae deletion strains, locus YLR342W, strain FKS1 (second series), stronger effect = lower value 1.03 | S. cerevisiae deletion strains, locus YLR371W, strain rom2, stronger effect = lower value 1.03 | S. cerevisiae deletion strains, locus YLR418C, strain cdc73, stronger effect = lower value 0.991 | S. cerevisiae deletion strains, locus YML016C, strain PPZ1, stronger effect = lower value 1 | S. cerevisiae deletion strains, locus YML032C, strain rad52, stronger effect = lower value 0.999 | S. cerevisiae deletion strains, locus YML124C, strain tub3, stronger effect = lower value 1.01 | S. cerevisiae deletion strains, locus YMR078C, strain ctf18, stronger effect = lower value 1.01 | S. cerevisiae deletion strains, locus YMR223W, strain ubp8, stronger effect = lower value 0.987 | [5] 0.947 | S. cerevisiae deletion strains, locus YNL067W, strain RPL9B, stronger effect = lower value 1.01 | [14] 1.02 | S. cerevisiae deletion strains, locus YNL233W, strain BNI4, stronger effect = lower value 0.999 | S. cerevisiae deletion strains, locus YNL307C, strain MCK1, stronger effect = lower value 1.02 | [6] 1.01 | S. cerevisiae deletion strains, locus YNR052C, strain pop2, stronger effect = lower value 0.998 | S. cerevisiae deletion strains, locus YOL006C, strain TOP1, stronger effect = lower value 1.08 | S. cerevisiae deletion strains, locus YOL012C, strain htz1 0.773 | S. cerevisiae deletion strains, locus YOL147C, strain pex11, stronger effect = lower value 1.01 | S. cerevisiae deletion strains, locus YOR061W, strain CKA2, stronger effect = lower value 1.01 | S. cerevisiae deletion strains, locus YOR069W, strain VPS5, stronger effect = lower value 1.02 | S. cerevisiae deletion strains, locus YOR136W, strain idh2, stronger effect = lower value 1.04 | S. cerevisiae deletion strains, locus YOR144C, strain elg1, stronger effect = lower value 1.01 | S. cerevisiae deletion strains, locus YOR184W, strain ser1, stronger effect = lower value 1.02 | S. cerevisiae deletion strains, locus YOR316C, strain cot1, stronger effect = lower value 1.02 | [15] 1.01 | S. cerevisiae deletion strains, locus YPR119W, strain clb2, stronger effect = lower value 1.02 | S. cerevisiae deletion strains, locus YPR163C, strain tif3, stronger effect = lower value 1.01 | S. cerevisiae deletion strains, locus YPR167C, strain met16, stronger effect = lower value 0.998 | S. cerevisiae deletion strains, strain wtn01, stronger effect = lower value 1.06

CSC1=NCN(Cc2ccccc2)CN1
inactive: [1] 0.991 | [7] 0.996 | [8] 1 | [2] 1.01 | [9] 0.981 | [3] 1 | [10] 1.02 | S. cerevisiae deletion strains, locus YHR087W, strain rtc3, stronger effect = lower value 1 | [11] 1 | [4] 0.99 | [12] 0.969 | S. cerevisiae deletion strains, locus YLR058C, strain SHM2 (second series), stronger effect = lower value 1.01 | S. cerevisiae deletion strains, locus YLR085C, strain ARP6, stronger effect = lower value 0.954 | [13] 0.972 | S. cerevisiae deletion strains, locus YML094W, strain GIM5, stronger effect = lower value 0.981 | S. cerevisiae deletion strains, locus YMR219W, strain ESC1, stronger effect = lower value 0.986 | S. cerevisiae deletion strains, locus YMR263W, strain SAP30, stronger effect = lower value 1 | [14] 1.02 | S. cerevisiae deletion strains, locus YNL298W, strain CLA4 (second series), stronger effect = lower value 1 | [6] 0.972 | S. cerevisiae deletion strains, locus YNR030W, strain Alg12, stronger effect = lower value 0.977 | S. cerevisiae deletion strains, locus YPL055C, strain LGE1, stronger effect = lower value 1.06 | [15] 0.987 | S. cerevisiae deletion strains, locus YPR135W, strain CTF4, stronger effect = lower value 1.1 | S. cerevisiae strains, strain wild type, stronger effect = lower value 0.98

— PubChem BioAssay AID1159580 (chemical genetic matrix, 2015)
